# Test results published in ChEMBL document CHEMBL4513146, “CO-ADD screening of Karazin Kharkiv National University (Ukraine) compounds”.
# Measured potencies and affinities stand elsewhere.
# Legend:
# Staphylococcus aureus = settings: Concentration 32 ug.mL-1;; ASSAY_TEST Inhibition of Bacterial Growth; detection method Absorption (OD600); MEDIA CAMHB; plate type 384well; NBS; CORNING #3640; time 18 hr
# Escherichia coli = settings: Concentration 32 ug.mL-1;; ASSAY_TEST Inhibition of Bacterial Growth; detection method Absorption (OD600); MEDIA CAMHB; plate type 384well; NBS; CORNING #3640; time 18 hr
Compound,Inhibition (Staphylococcus aureus) [%],Inhibition (Escherichia coli) [%]
Cc1cc2nn(CC(=O)Nc3ccc(F)cc3F)c(=O)n2c(Nc2ccc(C)c(F)c2)n1,8.31,-0.48
Cc1ccc(C)c(CN(c2cccc(Cl)c2)S(=O)(=O)c2cccn3c(C)nnc23)c1,11.55,-2.76
C=Cc1ccc(CN(c2ccc(F)cc2)S(=O)(=O)c2ccc3nnc(C)n3c2)cc1,-1.19,-7.93
Cc1cc(C)c(NC(=O)Cn2nc3c(Sc4cccc(F)c4)nccn3c2=O)c(C)c1,9.93,-1.39
O=C(Cn1nc2ccc(SCc3ccc(Cl)cc3)nn2c1=O)Nc1ccccc1C(F)(F)F,4.98,-5.74
CCCn1c(=O)c2sccc2n2c(=O)n(CC(=O)c3ccc(OC)c(OC)c3)nc12,7.14,-1.62
CCc1nnc2ccc(S(=O)(=O)N(Cc3ccc(OC)cc3)c3ccc(F)cc3)cn12,4.6,-5.2
CC(C)CCn1c(=O)c2ccc(C(=O)NC3CCCCC3)cc2n2c(=O)n(CC#N)nc12,5.76,-7.09
CC(C)(C)Sc1ccc2nn(CC(=O)Nc3ccccc3Cl)c(=O)n2n1,7.11,-2.79
O=C(CSc1nnc2c(=O)n(-c3ccccc3)ccn12)Nc1ccc(F)cc1F,-3.92,-2.13
COc1ccc(C)cc1NC(=O)Cn1nc2c3cc(-c4ccc(C)c(C)c4)nn3ccn2c1=O,0.65,-4.8
Cc1nnc2c(=O)n(CC(=O)Nc3ccc(F)cc3)c3ccccc3n12,15.51,1.65
Cc1nnc2ccc(S(=O)(=O)N(Cc3ccccc3)c3cccc(F)c3)cn12,2.5,-6.96
Cc1nnc2c(SCC(=O)Nc3cccc(Br)c3)nc3ccccc3n12,-13.66,-1.77
CCc1ccc(NC(=O)CSc2nnc3ccc(C(=O)Nc4cccc(F)c4)cn23)cc1,9.49,-4.13
Cc1cccc(N(Cc2cccc(F)c2)S(=O)(=O)c2cccn3c(C)nnc23)c1,20.9,-1.19
CCc1cccc(NC(=O)Cn2nc3ccc(SC4CCCCC4)nn3c2=O)c1,13.65,-0.36

Compound,Inhibition (Staphylococcus aureus) [%],Inhibition (Escherichia coli) [%]
O=c1c2nnc(SCc3cccc(F)c3)n2ccn1-c1ccc(Br)cc1,15.11,-3.12
CC(C)Cn1c(=O)c2sccc2n2c(=O)n(CC(=O)N(C)c3ccccc3)nc12,4.88,-0.39
CCOc1ccccc1NC(=O)Cn1nc2c(Oc3cccc(OC)c3)nccn2c1=O,11.72,-4.66
O=C(Cn1nc2ccc(SCc3ccc(Cl)cc3)nn2c1=O)Nc1cccc(F)c1,-14.75,-12.61
O=c1c2nnc(SCc3ccccc3Cl)n2ccn1-c1ccc(F)c(F)c1,11.5,-3.79
Cc1nnc2c(=O)n(CC(=O)Nc3ccc(C(C)C)cc3)c3ccccc3n12,18.68,-2.69
COC(=O)c1ccccc1NC(=O)Cn1nc2c3cc(-c4ccc(OC)cc4)nn3ccn2c1=O,11.07,4.87
CCCCN(C)c1ccc2nnc(CCc3nc(-c4ccc(C(F)(F)F)cc4)no3)n2n1,7.8,-3.35
Cc1ccc2c(c1)N(C(=O)Cn1nc3ccc(SCc4ccc(Cl)cc4)nn3c1=O)CCO2,2.18,-5.63
CCc1ccc(NC(=O)Cn2nc3c(=O)n(-c4ccc(Br)cc4)ccn3c2=O)cc1,-5.7,-7.12
Cc1ccccc1CSc1nnc2c(=O)n(-c3ccc(F)cc3)ccn12,16.33,-5.51
CCOc1ccccc1NC(=O)Cn1nc2c3cc(-c4ccc(Cl)cc4)nn3ccn2c1=O,6.48,1.3
Cc1ccc(Sc2nccn3c(=O)n(CC(=O)Nc4ccc(F)c(Cl)c4)nc23)c(C)c1,-12.28,-15.97
COC(=O)c1ccc(NC(=O)Cn2nc3nc(N4CCCCCC4)ccn3c2=O)cc1,7.17,-2.48
O=c1c2nn(Cc3c(F)cccc3Cl)c(=O)n2ccn1-c1ccccc1,-4.83,2.37
Cc1ccccc1Nc1cc(C)n2c(=O)n(CCOc3ccc(F)cc3)nc2n1,13.1,-3.45
